Here are results for 60 sequences from the OligoGym collection.

Some targets named below: SRCRB4D; SQRDL; SRCAP; SRC; SRSF11; SSR4; ST6GAL2; SSX4B; SSX3; SSX5; STK32B; STX12.
Holding throughout (assay): pooled miR-30 sensor sort-seq; sequence = guide strand
Common to all, as to conditions: shRNA
Note: reference of the scale not given here.

As for TAACATCTTCCTTGTTGGGGGC, the sensor-assay potency score (higher = more potent) with SRCRB4D was -0.0485.
TTGGTCACCATTACCCATCAAG: the sensor-assay potency score (higher = more potent) in the assay with SQRDL is -1.14.
In the assay with SRCAP, TTGTTCTTCAACTTCAATCGTT had a sensor-assay potency score (higher = more potent) of 0.0088.
In the assay with SRCAP, TAGACCTTCATTATACTCTTGG returned a sensor-assay potency score (higher = more potent) of 0.352.
On to TGAAGGACAGGTCTGTCTCCGT, for which, in the assay with SRC, the sensor-assay potency score (higher = more potent) was -0.405.
For TTGTCCTATCAAGTATTCCTGA, the sensor-assay potency score (higher = more potent) in the assay with SQRDL is -0.574.
As to TTTCTTGTAGTTAACAGTGAGG, the sensor-assay potency score (higher = more potent) in the assay with SQRDL was -0.847.
In turn, TTCCACTTGCTCTTCTGCCTGT came in with a sensor-assay potency score (higher = more potent) in the assay with SRCAP of 0.497.
On to TCTGTGTTGTTGACAATCTGGA, for which the sensor-assay potency score (higher = more potent) with SRC is 0.0722.
As for ATAGGTTCCAAGTCCTTCGTGC, the sensor-assay potency score (higher = more potent) with SQRDL came out at 0.618.
For TCGTAGGAGGTGCTCTACTGGT, the sensor-assay potency score (higher = more potent) with SRCRB4D was -1.24.
Consider TTTGGCACCAGCACCCACCAGT, for which the sensor-assay potency score (higher = more potent) with SQRDL is -0.354.
As for TTGATCTTGAATGCCTTCTTTT, the sensor-assay potency score (higher = more potent) with SRSF11 is -0.673.
The same measure, in the same setting: the same measure for TTAGGGACTGTGCTTCTCGTAC: -0.978.
For AAGTAGTAGATCACAAGGCCGA, in the assay with SSR4, the sensor-assay potency score (higher = more potent) is -0.597.
Same read-out and setting: the same measure for TCAGAAGTGGTGTAGTAGGAAG: -1.28.
In the case of TTAATGATGCGTATGGTGGTTT, in the assay with ST6GAL2, the sensor-assay potency score (higher = more potent) was -0.296.
Same read-out and setting: for TACACGTGCACCTCTCTGCACA the value was -0.913; for TGCGTCGTAGTACAGCTCGTGG, -0.842.
Regarding TTGTTAATCTTCTCCAAGGTAC, in the assay with SSX4B, the sensor-assay potency score (higher = more potent) is -0.679.
Take TTTATGTTCAAACCCATCTTGG: in the assay with ST6GAL2, the sensor-assay potency score (higher = more potent) is -0.693.
As to ATATCATGTTAATCTTCTCAGA, in the assay with SSX3, the sensor-assay potency score (higher = more potent) is -1.24.
In the case of TTCATAAACCACCAGCTGCTTT, in the assay with SSX4B, the sensor-assay potency score (higher = more potent) was -1.07.
Consider AAAGTAGTCGTCATCCTCCGGG, for which, in the assay with ST6GAL2, the sensor-assay potency score (higher = more potent) stood at 0.386.
As for TTAGTCATGACCTCATAGTTTA, the sensor-assay potency score (higher = more potent) with SSX4B is -0.622.
Take TTCTCTTTAGTGTTCTCCTGGA: the sensor-assay potency score (higher = more potent) with ST6GAL2 is 0.105.
For the sequence TGTCTTGTTAATCTTCTCCAAG, the sensor-assay potency score (higher = more potent) in the assay with SSX4B was -1.4.
For AACCATTTTCTTCCTCTGCTGG, the sensor-assay potency score (higher = more potent) with SSX4B was -0.606.
In turn, TTTATTCCCAACATCTTTCTCA showed a sensor-assay potency score (higher = more potent) in the assay with ST6GAL2 of 0.384.
In the case of TGCTTTTGCATCTTCTCTGGTA, in the assay with SSX5, the sensor-assay potency score (higher = more potent) was -0.325.
On to TAATCTTCTCCAAGGTACTTGG, for which the sensor-assay potency score (higher = more potent) in the assay with SSX4B was -0.322.
Turning to TTGGTTGAATCTTCTCTTTAGT, the sensor-assay potency score (higher = more potent) with ST6GAL2 is -0.57.
In the assay with SSX5, TTGCTTTCTCTCACGCACTCTG returned a sensor-assay potency score (higher = more potent) of 0.108.
In the case of TGATATTTGAGCATCATCCCTG, the sensor-assay potency score (higher = more potent) with SSX4B came out at 0.125.
Take TTTGGTTGAATCTTCTCTTTAG: in the assay with ST6GAL2, the sensor-assay potency score (higher = more potent) is -0.877.
As for CATCTGAGGACGTTGAACCTGA, the sensor-assay potency score (higher = more potent) with SSX3 is -0.724.
Turning to TTCATAAATCACCAGTTGCTTT, in the assay with SSX5, the sensor-assay potency score (higher = more potent) is -1.18.
In turn, TTAATCTTCTCCAAGGTACTTG registered a sensor-assay potency score (higher = more potent) with SSX4B of 0.0289.
For TGGTATTTGAGAACCAACCCTA, the sensor-assay potency score (higher = more potent) in the assay with SSX5 was -0.335.
With TCTCTGATATTTGAGCATCATC, the sensor-assay potency score (higher = more potent) with SSX4B is -2.01.
For the sequence TTTGTATCTTCTCTGGTATTTG, the sensor-assay potency score (higher = more potent) with SSX3 is -1.22.
For TTTGAGAACCAACCCTAGGTCT, the sensor-assay potency score (higher = more potent) with SSX5 is -0.607.
The same measure, in the same setting: the same measure for TTGCTCATCAGTGAAAACGCTA: -0.328; for TTCTCTCACGCACTCTGTGGGT: -1.32.
As to TTTGGGTCCAGATATCATGTTA, the sensor-assay potency score (higher = more potent) with SSX3 is -0.75.
Take TACACAAACTGAAATATGCATT: the sensor-assay potency score (higher = more potent) in the assay with SSX5 is -0.947.
Take AAGTAGTCGTCATCCTCCGGGT: in the assay with ST6GAL2, the sensor-assay potency score (higher = more potent) is -0.429.
TTTAGCTTCATATACACATAGA: in the assay with SSX4B, the sensor-assay potency score (higher = more potent) was -0.61.
Turning to TTGTTAACCTTCTCAGAGGTAT, in the assay with SSX5, the sensor-assay potency score (higher = more potent) was -0.473.
As to TTTAGTCATGACCTCATAGTTT, in the assay with SSX4B, the sensor-assay potency score (higher = more potent) is -0.792.
For TTCTCGGGCGTGATCTTCGGGA, in the assay with SSX5, the sensor-assay potency score (higher = more potent) is -0.793.
As to TTTCTCCGAGACTTTCATCTTT, the sensor-assay potency score (higher = more potent) with SSX3 was -0.136.
Same read-out and setting: the same measure for TTGAACCTGATTCCCACGGTTA: -0.528.
ATTCCTGTGGTTTCGATCGTTA: the sensor-assay potency score (higher = more potent) in the assay with SSX4B was -0.284.
As to AACAGAAACACTAACATCGAAC, the sensor-assay potency score (higher = more potent) in the assay with SSX5 is -0.742.
On the same count and under the same terms, the same measure for TTTCTCTCACGCACTCTGTGGG: -0.559.
Consider TAAGATTTGCGGAATATGGGGC, for which the sensor-assay potency score (higher = more potent) with ST6GAL2 is 0.141.
Still for that read-out and setting: for TTGAATCTTCTCTTTAGTGTTC the value was 0.135.
As for TTTCTTAGTGTCTCGCTTCTGC, the sensor-assay potency score (higher = more potent) with STK32B was 0.225.
As to TCTGATAGTAAGCAGCTCGCTG, in the assay with STX12, the sensor-assay potency score (higher = more potent) was -0.759.
